Screens: PubChem, National Center for Advancing Translational Sciences (NCATS)
An excerpt weighted towards active compounds, which were near 6% of everything screened.
PLK1 PBD block = PLK1 (human) polo-box domain binding inhibition. P53350. Plk1 PBD binding of FITC phosphopeptide, fluorescence polarization. Potency, µM, usual class: inhibitors. hit rate 2.8% among 360,000. AID 720504; also: series mostly up to about 57 µM; nearly all actives have a fitted effect of over 65% in size
Target sequence (P53350 whole entry, looked up, the tested form may be a part): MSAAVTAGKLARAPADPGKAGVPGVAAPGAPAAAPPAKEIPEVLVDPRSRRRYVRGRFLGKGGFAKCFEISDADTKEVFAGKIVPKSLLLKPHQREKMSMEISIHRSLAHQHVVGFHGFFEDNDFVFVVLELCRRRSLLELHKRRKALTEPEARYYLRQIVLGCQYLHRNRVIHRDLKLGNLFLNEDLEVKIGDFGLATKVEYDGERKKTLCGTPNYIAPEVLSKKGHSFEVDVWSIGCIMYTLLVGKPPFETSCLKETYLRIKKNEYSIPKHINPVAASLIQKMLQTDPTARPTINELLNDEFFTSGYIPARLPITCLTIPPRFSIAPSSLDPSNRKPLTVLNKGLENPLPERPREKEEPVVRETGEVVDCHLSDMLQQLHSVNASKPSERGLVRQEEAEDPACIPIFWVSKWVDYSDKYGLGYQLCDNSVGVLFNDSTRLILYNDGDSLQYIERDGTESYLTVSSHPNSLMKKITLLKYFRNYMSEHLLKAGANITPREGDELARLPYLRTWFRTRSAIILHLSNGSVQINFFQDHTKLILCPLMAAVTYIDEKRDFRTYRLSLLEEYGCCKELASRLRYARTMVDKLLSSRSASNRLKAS
Tau fluor cs = counter-screen for tau fibril formation inhibitors. hit rate 0.93% among 280,000. AID 1463. tau K18 P301L Alexa594 fluorescence, heparin fibrillization. Potency, µM (titrated, usually from 57.7 µM); also: nearly all actives have a fitted effect of over 55% in size
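Human tau K18 P301L (15 uM unlabeled, 0.24 uM Alexa 594-labeled) in 100 mM sodium acetate pH 7 with 20 uM heparin, 6 hr at 37 C. ThT 30 uM added, 1 hr ambient; Alexa 594 FP and total fluorescence read at 555/632 nm.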
Tau FP inhib = blocks human tau fibril formation measured by polarization; P10636; K18 P301L tau heparin fibrillization, Alexa594 FP, 6 h; Potency, µM (series often up to 57.7 µM), most hits filed as inhibitors; hit rate 0.39% among 280,000; AID 1468; also: nearly all actives have a fitted effect of over 55% in size
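Human tau K18 […] P301L fragment, 15 uM unlabeled plus 0.24 uM Alexa 594-labeled tau (final), with compound and 20 uM heparin in 100 mM sodium acetate pH 7; 6 hr at 37 C, then Alexa 594 FP read.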
VDR inhibitor = blocks the human vitamin D receptor. AID 504847. hit rate 0.93% among 400,000. P11473. VDR-SRC2-3 peptide fluorescence polarization, 2 h. Potency, µM, hits mostly inhibitors
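FP read-out; VDR + SRC2-3 coactivator peptide; 23 nl compound by pintool; 2 h RT incubation; reagents held at 4 deg C, protected from light.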
Tau fibril ThT = blocks human tau fibril formation measured by thioflavin T. P10636. recombinant tau K18 P301L (four-repeat tau fragment), heparin-induced fibrillization, ThT fluorescence. Potency, µM (highest dose often 57.4 µM), usual class: inhibitors. hit rate 2.1% among 270,000; also: nearly all actives have a fitted effect of over 55% in size
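Tau K18 P301L fragment (15 uM unlabeled plus 0.24 uM Alexa 594-labeled) in 100 mM sodium acetate pH 7 with compound, fibrillization induced by 20 uM heparin for 6 hr at 37 C. Thioflavin T (30 uM) added, fluorescence read after 1 hr (ex 450, em 510 nm).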
Sfp PPTase inh = blocks B. subtilis Sfp PPTase activity. Biochemical Sfp PPTase activity, qHTS. Potency, µM, hits mostly inhibitors. hit rate 3.5% among 310,000. Q9F4F7;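 also: the enzyme is Sfp with the accession as filed and its product quenches rhodamine fluorescence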
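Compounds were incubated with enzyme (final 15 nM) for 15 min at room temperature before substrate addition started the reaction. Fluorescence at 525 nm excitation, 598 nm emission was recorded immediately and after 30 minutes.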
Of the large screens only hits and unclear results are named; the others gave an inactive call; [ ] = dose if it differs, or a comment. Calls follow the shape of the dose curve; as a rule, active = well fitted curve in the direction sought with a large enough effect; inconclusive = small, poorly fitted or top-dose-only effect, or another doubt; inactive = no such curve, though single readings can be large; an effect the other way counts as inactive or inconclusive.

CC(C)OC(=O)c1c(NC(=O)c2cccc(C(F)(F)F)c2)sc2c1CCCC2	VDR inhibitor inconclusive (no result: PLK1 PBD block, Sfp PPTase inh)
S=c1nc(-c2cc(Cl)cc(Cl)c2)[nH][nH]1	PLK1 PBD block 23.8µM, Sfp PPTase inh 39.8µM
CCN1CCN(Cc2ccc(NC(=O)c3ccc(C)c(NC(=O)c4ccnnc4)c3)cc2C(F)(F)F)CC1	none
CCC(=O)N1CCc2cc(Br)cc(S(=O)(=O)N3CCCC(C(=O)Nc4cccc(Cl)c4C)C3)c21 (stereo not drawn)	VDR inhibitor inconclusive (no result: PLK1 PBD block, Sfp PPTase inh)
Cc1ccnc(NC(c2cccc(O)c2)c2ccc3ccc(C)nc3c2O)c1 (stereo not drawn)	VDR inhibitor inconclusive, Tau fibril ThT inconclusive (no result: PLK1 PBD block, Sfp PPTase inh)
Cc1ccc(F)cc1NC(=O)COC(=O)c1ccc(S(C)(=O)=O)c([N+](=O)[O-])c1	none (no result: PLK1 PBD block, Tau fluor cs, Tau FP inhib, Tau fibril ThT, Sfp PPTase inh)
Cc1cccc(NC(=O)CSc2nc3ccc(NC(=O)c4cccs4)cc3s2)c1	Tau fluor cs inconclusive, Tau FP inhib inconclusive (no result: PLK1 PBD block, Sfp PPTase inh)
c1ccc(CN2CCN(c3nc(-c4ccccc4)nc(-n4ccnc4)n3)CC2)cc1	Tau FP inhib inconclusive, Tau fibril ThT inconclusive, Sfp PPTase inh 32µM
O=C(Nc1cc(Br)c(O)c(Br)c1)c1cccc(NC(=O)c2ccco2)c1	Sfp PPTase inh inconclusive (no result: Tau fluor cs, Tau FP inhib, Tau fibril ThT)
CCc1ccc2c(Cl)c(C(=O)N/N=C/c3c[nH]c4ccccc34)sc2c1	Tau fluor cs 11.2µM[quencher], Tau FP inhib inconclusive, Tau fibril ThT 10µM
O=S(=O)(c1ccccc1)N1CCN(S(=O)(=O)c2ccccc2)C1	none
CCc1nc2ccc(C(=O)NCCCN3CCCC3=O)cn2c1N(C)C(=O)c1cccc(OC)c1	none (no result: Tau fluor cs, Tau FP inhib, VDR inhibitor, Tau fibril ThT, Sfp PPTase inh)
Oc1cccc(/C=N/N=C/c2cccc(O)c2O)c1O	none (no result: Tau fluor cs, Tau FP inhib, Tau fibril ThT)
CC(=O)Nc1cccc(-c2nnc(SCC(=O)c3cc([N+](=O)[O-])ccc3Cl)o2)c1	Tau fluor cs 20µM[quencher], Tau fibril ThT inconclusive (no result: PLK1 PBD block, Sfp PPTase inh)
Cc1ccc(C)c(Cn2nnc(C(=O)NCc3ccccc3)c2N)c1	none (no result: PLK1 PBD block, Sfp PPTase inh)
CC(C)[C@H](NC(=O)[C@H](CCC(N)=O)NC(=O)CNC(=O)[C@@H]1CCCN1C(=O)[C@H](Cc1ccc(O)cc1)NC(=O)CN)C(=O)O	none (no result: PLK1 PBD block, Tau fluor cs, Tau FP inhib, Tau fibril ThT)
CCOC(=O)[C@]12CCCC=C1N(CCC1=CCCCC1)C(=O)[C@H](CC(=O)NCc1ccccc1)C2	none (no result: Tau fluor cs, Tau FP inhib, VDR inhibitor, Tau fibril ThT, Sfp PPTase inh)
O=C(CCN1C(=O)/C(=C/c2cccs2)SC1=S)Nc1ccc(O)cc1	none (no result: Tau fluor cs, Tau FP inhib, Tau fibril ThT)
CCOC(=O)c1c(NC(=O)c2cc(-c3cccc(OC)c3)on2)sc2c1CCCC2	VDR inhibitor 79.4µM, Tau fibril ThT inconclusive (no result: PLK1 PBD block, Sfp PPTase inh)
C#CCCCCCCCCCCCc1ccco1	VDR inhibitor 35.5µM (no result: PLK1 PBD block)
Clc1ccc2c(c1)C(N1CCNCC1)Cc1ccccc1S2 (stereo not drawn)	Tau fibril ThT inconclusive
CC(C)C1CC(O)(C2(O)CCCCC2)ON1 (stereo not drawn)	PLK1 PBD block 3.36µM
COc1ccc(N2CC(C(=O)N[C@@H](CC(C)C)C(=O)NC3CCCC3)CC2=O)cc1 (stereo partly drawn)	none (no result: Tau fluor cs, Tau FP inhib, Tau fibril ThT)
c1ccc(CCN(Cc2ccccc2)C2CCN(C3CCCC3)CC2)cc1	Sfp PPTase inh 50.1µM
O=C(CC1SC(=O)N(c2ccccc2)C1=O)Nc1ccc(Br)cc1 (stereo not drawn)	PLK1 PBD block inconclusive, VDR inhibitor 35.5µM, Tau fibril ThT inconclusive
COc1ccccc1/C=C/C(=O)/C=C/c1ccccc1O	Tau FP inhib inconclusive, Tau fibril ThT 14µM
Cc1cc(C)n2nc(SCC(=O)NC3CCCCC3)nc2n1	PLK1 PBD block inconclusive, Sfp PPTase inh 40µM (no result: Tau fluor cs, Tau FP inhib, Tau fibril ThT)
CSc1ccc(/C=C2/C(C)=C(CC(=O)O)c3cc(F)ccc32)cc1	Tau FP inhib inconclusive, VDR inhibitor 44.7µM, Tau fibril ThT inconclusive (no result: PLK1 PBD block)
CC(=O)Nc1ccc(NCCc2ccco2)cc1	none (no result: Tau fluor cs, Tau FP inhib, VDR inhibitor, Tau fibril ThT, Sfp PPTase inh)
CCCCCCCCCC(=O)OCC(CO)OC(=O)CCCCCCCCC (stereo not drawn)	none (no result: PLK1 PBD block)
C[C@@H]1CN([C@@H](C)CO)C(=O)CCCn2nncc2CO[C@H]1CN(C)S(=O)(=O)c1cccs1	none (no result: Tau fluor cs, Tau FP inhib, VDR inhibitor, Tau fibril ThT, Sfp PPTase inh)
